Cruzain noTriton = qHTS Assay for Promiscuous and Specific Inhibitors of Cruzain (without detergent) | Cruzipain (Trypanosoma cruzi), P25779 | purified cruzain, Z-FR-AMC fluorescence, no detergent | Potency, µM, hits mostly inhibitors | 200,000 tested, 2.3% active | AID 1476, 2009; note: nearly all actives have a fitted effect of over 40% in size
Target sequence (P25779 123-467 limits assumed): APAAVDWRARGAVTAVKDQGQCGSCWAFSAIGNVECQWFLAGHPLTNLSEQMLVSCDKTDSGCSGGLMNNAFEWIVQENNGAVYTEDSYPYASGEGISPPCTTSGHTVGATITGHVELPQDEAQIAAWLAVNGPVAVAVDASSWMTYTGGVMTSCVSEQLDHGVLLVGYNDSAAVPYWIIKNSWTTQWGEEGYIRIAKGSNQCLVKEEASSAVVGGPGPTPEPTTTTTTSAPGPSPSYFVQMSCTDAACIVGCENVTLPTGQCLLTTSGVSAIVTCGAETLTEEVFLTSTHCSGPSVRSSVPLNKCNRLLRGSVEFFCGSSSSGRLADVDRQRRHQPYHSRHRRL
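Detergent-free condition (0.00005% Triton X-100) in acetate buffer pH 5.5 with DTT. 1.5 nM enzyme and compound were pre-mixed 15 min, then 2 uM Z-FR-AMC substrate added; reaction progress from fluorescence change between first and third reads (60 s).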
Cruzain inh Det = qHTS Assay for Promiscuous and Specific Inhibitors of Cruzain (with detergent). 200,000 tested, 0.43% active. Potency, µM, hits mostly inhibitors. Cruzipain (Trypanosoma cruzi), P25779. purified cruzain, Z-FR-AMC fluorescence, 0.01% Triton. AID 1478, 2009; note: nearly all actives have a fitted effect of over 40% in size
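Sodium acetate buffer (100 mM, pH 5.5) containing 5 mM DTT and 0.01% Triton X-100 hosted 1.5 nM cruzain and test compound for 15 min at room temperature. Cleavage of 2 uM Z-FR-AMC was then tracked by fluorescence.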
NS1 inh = qHTS Assay for Inhibitors of Influenza NS1 Protein Function. AID 2326, 2010. Potency, µM (titrated, usually from 46.1 µM). 270,000 tested, 0.4% active; calls by dose curve; note: actives are rising curves; nearly all actives have a fitted effect of over 50% in size
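Recovery from NS1-induced slow growth read by OD600 in budding yeast switched to galactose assay medium (pH 6.0, -URA) at 1:100 dilution. Compound 23 nl per well; the matching strain lacking NS1 serves as control.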
A number is an active result; n = inactive; u = inconclusive; x = no result shown; ! = not active in a repeat. The sample as a whole holds a higher share of hits than the screen did. Unless noted, calls come from the whole dose curve; as a rule, active = well fitted curve in the direction sought with a large enough effect; inconclusive = small, poorly fitted or top-dose-only effect, or another doubt; inactive = no such curve, though single readings can be large; an effect the other way counts as inactive or inconclusive.

SMILES	Cruzain noTriton	Cruzain inh Det	NS1 inh
Cc1cc(-c2csc(NC(=O)c3ccccc3C(F)(F)F)n2)c(C)n1Cc1ccccc1	16µM	n	n
Cc1ccc(C(=O)NCCn2c(C)cc3ccccc32)cc1C	n	n	x
Nc1cc(=O)[nH]c(SCC(=O)Nc2cc(Cl)cc(Cl)c2)n1	n	n	n
O=C(O)/C=C\c1ccc[c]([Sb])c1	n	n	n
COc1ccc2c(c1)c1nnc(SC)nc1n2C	n	n	n
COc1ccc(CNC(=O)c2c(Nc3ccccc3C)sc(C(=O)c3ccccc3)c2N)cc1	u	n	x
CC1CCc2nc(NC(=O)CSc3nc4ccccc4o3)sc2C1 (stereo not drawn)	n	n	n
Cc1ccc(C)c([C@@H]2NC(=O)c3ccccc3N2)c1	n	n	n
Cc1ccc(Cl)cc1NC(=O)C1CCN(c2nc3ccccc3n3cccc23)CC1	u	n	x
CCn1nc(-c2ccccc2)c(-c2ccccc2)c(C(=O)Nc2nc(C)c(C(C)=O)s2)c1=O	u	n	x
CCOC(=O)Cn1c(=O)n(CC2CCCO2)c2nc(-c3ccc(C)cc3)nc(C(N)=O)c21 (stereo not drawn)	u	n	x
Cc1nc2c(ncn2-c2ccccc2)c(=O)n1NC(=O)CN1CCCCC1	x	x	n
COc1ccc(NC(=O)c2ccc(CN(c3cc(Cl)ccc3C)S(=O)(=O)c3ccccc3)cc2)cc1OC	u	n	n
CSCC[C@H](C=O)NC(=O)[C@H](CC(C)C)NC(=O)[C@H](CC(C)C)NC(C)=O	0.0025µM	0.0028µM	x
COc1ccc2oc(=O)c(C(=O)NCCc3c(C)[nH]c4ccc(Br)cc34)cc2c1	n	n	x
Cc1ccc(C(=O)NC2(C(F)(F)F)C(=O)Nc3c2c(=O)[nH]c(=O)n3CCc2ccccc2)cc1 (stereo not drawn)	n	n	x
CCC/C=C(\CCC)C(NS(=O)(=O)c1ccc(Cl)cc1)c1ccccc1 (stereo not drawn)	n	n	x
O=C(NC(=S)Nc1nc2c(s1)CCCC2)c1ccc(C(=O)c2ccccc2)cc1	25µM	n	n
C=CCn1c2ccccc2c2nnc(SC(CC)C(=O)Nc3sc4c(c3C#N)CCCC4)nc21 (stereo not drawn)	25µM	n	n
CC(C)c1ccc(CN(Cc2ccco2)c2cnc(S(C)(=O)=O)nc2C(=O)Nc2ccccc2)cc1	u	n	x
C/C(=N/O)c1ccc2cc(Br)c3ccccc3c2c1	n	n	n
CCc1cc2cc3c(cc2nc1SCC(=O)Nc1c[nH]c(=O)[nH]c1=O)OCO3	x	x	n
O=C(NCc1cccc(F)c1)c1ccc(N2C(=O)Cn3c(cc4sccc43)C2=O)cc1	25µM	n	u
Cc1cccn2c(=O)c3cc(C#N)c(=O)n(-c4nnc(SCc5ccc(Cl)cc5)s4)c3nc12	20µM	n	x
COC1=CC(=O)C(O)=C/C1=C\C=C\c1ccccc1	n	n	x
SMILES	Cruzain noTriton	Cruzain inh Det	NS1 inh
Cc1cc2oc(=O)cc(CSc3nnc(-c4cccs4)o3)c2cc1C(C)C	12.6µM	n	u
CC(/C=C(\NC(=O)c1ccccc1)C(=O)N=Nc1c(O)[nH]c2ccc(C)cc12)=C\c1ccccc1	25µM	n	n
COc1ccccc1NC(=O)C1=C(C)Nc2nc(-c3cccs3)nn2C1c1cccnc1 (stereo not drawn)	15.8µM	n	n
COc1ccc(C)cc1NC(=O)c1ccc(=O)n(Cc2ccccc2)c1	n	n	x
O=C(O)c1cccc(-c2ccc3c(c2)OCO3)c1	x	x	n
CCC1(c2ccc(F)cc2)NC(=O)N(CC(=O)Nc2ccc(C(N)=O)cc2)C1=O (stereo not drawn)	x	x	n
CCn1cc(S(=O)(=O)CC(=O)Nc2ccc(C)cc2)c2ccccc21	n	n	n
COc1ccc(S(=O)(=O)Nc2cc3c(cc2NCc2ccccc2)n(C)c(=O)n3C)cc1OC	u	n	x
CC(C)(C)N1C(=O)c2ccc(C(=O)Nc3ccc(C(=O)O)cc3)cc2C1=O	x	x	n
O=C(CSc1nc2ccccc2o1)Nc1nncs1	n	n	n
COc1ccccc1NS(=O)(=O)c1cc(NC(=O)Nc2ccccc2)ccc1N1CCCCC1	3.2µM	n	u
Cc1ccc(OCc2nc(-c3ccc(C(=O)N4CCN(c5cc(Cl)ccc5C)CC4)cc3)oc2C)cc1	n	n	x
CCc1ccccc1NC(=O)c1nnn(CC(=O)Nc2c(C)cc(C)cc2C)c1N	32µM	n	x
COC(=O)c1ccc(Oc2coc3cc(OCc4ccc([N+](=O)[O-])cc4)ccc3c2=O)cc1	10µM	n	n
Cc1cc(-c2csc(NC(=O)c3ccc(=O)[nH]c3)n2)c(C)n1Cc1ccco1	x	x	n
Cc1ccc(OCC(=O)Nc2ccc3nc(Nc4cccc(Cl)c4)cc(C)c3c2)cc1	20µM	n	x
Cc1ccn2c(Nc3ccccc3)c(-c3c[nH]c4ccccc34)nc2c1	13µM	n	x
COc1ccc(C)cc1NC(=O)NCc1ccc2c(c1)CCN2C(=O)c1ccccc1	20µM	n	x
COc1cc2c(cc1OC)-c1cc(N3CCCCCC3)nc(=O)n1CC2	12.6µM	n	n
CN(C)S(=O)(=O)c1cccc(N=C2NN=C(c3ccccc3)CS2)c1	32µM	n	n
O=C1CSC(c2cn(-c3ccccc3)nc2-c2cc3ccccc3oc2=O)N1Cc1ccco1 (stereo not drawn)	u	28.2µM	n
Cc1cc2oc(=O)cc(CSc3nnc(C)n3N)c2cc1C(C)C	n	n	n
CC(=O)NCCNc1nc(-c2ccccc2C(F)(F)F)nc2ccccc12	n	n	x
CCCCOc1ccc(S(=O)(=O)Nc2ccc(-c3ccc(N4CCCCC4)nn3)cc2)cc1	32µM	n	x
CCOc1ccc(/C=C(\C#N)c2nc(-c3cc4ccccc4oc3=O)cs2)c(OCC)c1	n	n	x
SMILES	Cruzain noTriton	Cruzain inh Det	NS1 inh
CCCCn1c(=O)c2[nH]c(C34CC5CC(CC3C5)C4)nc2n(CCCO)c1=O	n	n	x
Cc1cccc(NC(=O)Cn2nnc(C(=O)Nc3ccc(F)c(Cl)c3)c2N)c1	25µM	n	n
COc1cccc(-c2nc(-c3ccc4c(c3)-c3ccccc3S4(=O)=O)c(-c3ccccc3)[nH]2)c1OC	13µM	n	u
O=C(NCc1ccc(Cl)cc1)c1cc2ccc3cccnc3c2[nH]1	25µM	n	x
Cc1[nH]c2ccccc2c1/C=C/c1nc2ccccc2c(=O)n1-c1ccc([N+](=O)[O-])cc1	25µM	n	n
COc1ccccc1NS(=O)(=O)c1cc(NC(=O)/C=C/c2cccs2)ccc1N1CCOCC1	25.1µM	n	14.1µM
COc1cccc(NC(=O)C2CCN(S(=O)(=O)c3ccc4[nH]c(=O)ccc4c3)CC2)c1	x	x	n
O=C(Nc1nc(-c2ccc3c(c2)Cc2ccccc2-3)cs1)c1ccccc1	20µM	n	n
N#C/C(=C\c1ccc(-c2ccccc2C(=O)O)o1)c1nc2ccccc2[nH]1	n	n	n
O=C(NCCc1ccc(Cl)cc1)c1nnc(Cc2ccc(F)cc2)o1	n	n	x
COc1ccc(-n2c(=S)[nH]c3cc(C(=O)Nc4ccc(OC)c(OC)c4)ccc3c2=O)cc1	n	n	n
O=C(CNC(=O)c1ccccc1)N=Nc1c(O)[nH]c2ccc(Br)cc12	x	x	n
CCc1n[nH]c2c1/C(=N\O)CC(c1ccccc1)C2 (stereo not drawn)	n	n	n
CC1CCCCN1C(=O)CSc1nc2cc3c(cc2c(=O)n1Cc1ccc2c(c1)OCO2)OCO3 (stereo not drawn)	u	n	n
CC1CCCCC12NC(=O)N(CC(=O)Nc1sc3c(c1C(N)=O)CCC3)C2=O (stereo not drawn)	n	n	n
COc1ccc(-c2nc3scc(CCNS(=O)(=O)c4ccc(F)c(C(F)(F)F)c4)n3n2)cc1OC	u	n	x
O=[N+]([O-])c1ccc(S(=O)(=O)N/N=C/c2ccc3c(c2)OCO3)cc1	x	x	n

Bioassay records deposited in PubChem by National Center for Advancing Translational Sciences (NCATS).
